Results from PubChem BioAssay (NCI).
Compounds without any hit were thinned out: in the full panel of roughly 83,000, 20% have a hit.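 Growth was measured after 48 h exposure to one concentration of compound in 96-well plates. Values under 10 count as active.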 Calls of active or inactive are those of the source.

Columns and labels:
Assay in all cases: NCI-60 one-dose screen, 48 h (100 = growth as untreated, 0 = no growth, -100 = all killed)
Settings in all cases: 10 µM unless noted
SR leukemia = system: SR leukemia
RPMI-8226 leukemia = system: RPMI-8226 leukemia
OVCAR-8 ovarian = system: OVCAR-8 ovarian
OVCAR-5 ovarian = system: OVCAR-5 ovarian
OVCAR-4 ovarian = system: OVCAR-4 ovarian
SK-OV-3 ovarian = system: SK-OV-3 ovarian
OVCAR-3 ovarian = system: OVCAR-3 ovarian
NCI/ADR-RES ovarian = system: NCI/ADR-RES ovarian
T-47D breast = system: T-47D breast
MDA-MB-435 melanoma = system: MDA-MB-435 melanoma
SW-620 colon = system: SW-620 colon
MCF7 breast = system: MCF7 breast
HCT-116 colon = system: HCT-116 colon
HCC-2998 colon = system: HCC-2998 colon
KM12 colon = system: KM12 colon
IGROV1 ovarian = system: IGROV1 ovarian
BT-549 breast = system: BT-549 breast
HS 578T breast = system: HS 578T breast

Measured: growth

c1cncc(-c2nc3ccccc3[nH]2)c1
inactive: SR leukemia 90.6% | RPMI-8226 leukemia 75.3% | OVCAR-8 ovarian 98.4% | OVCAR-5 ovarian 86.5% | OVCAR-4 ovarian 104% | SK-OV-3 ovarian 95.3% | OVCAR-3 ovarian 98.6% | NCI/ADR-RES ovarian 96.1% | T-47D breast 103% | MDA-MB-435 melanoma 121% | SW-620 colon 85.1% | MCF7 breast 85.1% | HCT-116 colon 93.8% | HCC-2998 colon 92.2% | KM12 colon 97.5%

COc1cc(NC(C)CCCN2C(=O)c3ccccc3C2=O)c2nccc(C)c2c1OC (stereo not drawn)
inactive: SR leukemia 33% | RPMI-8226 leukemia 64.3% | OVCAR-8 ovarian 91.6% | OVCAR-5 ovarian 110% | OVCAR-4 ovarian 70.5% | SK-OV-3 ovarian 107% | IGROV1 ovarian 44.1% | NCI/ADR-RES ovarian 74% | T-47D breast 78.2% | BT-549 breast 113% | SW-620 colon 93.5% | MCF7 breast 40.4% | HCT-116 colon 87.8% | HCC-2998 colon 113% | KM12 colon 97.4%

COc1cc2c(/C=C3/C(=O)Nc4ccc(O)cc43)c(Cl)n(Cc3cc(OC)c(OC)c(OC)c3)c2cc1C
active: SR leukemia -38.1% | RPMI-8226 leukemia -22.9% | HS 578T breast 4.73% | NCI/ADR-RES ovarian 9.32% | BT-549 breast -7.31% | MDA-MB-435 melanoma 2.91% | MCF7 breast 3.36%
inactive: OVCAR-8 ovarian 22.3% | OVCAR-5 ovarian 74.1% | OVCAR-4 ovarian 21.8% | SK-OV-3 ovarian 38.5% | IGROV1 ovarian 26.9% | T-47D breast 23.5% | SW-620 colon 19.3% | HCT-116 colon 18.1% | HCC-2998 colon 85.5% | KM12 colon 16.3%

Cc1cn(C2CC(N=[N+]=[N-])C(COP(=O)(O)OP(=O)(O)OP(=O)(O)O)O2)c(=O)[nH]c1=O (stereo not drawn)
inactive: SR leukemia 24.3% | RPMI-8226 leukemia 60.7% | OVCAR-8 ovarian 120% | OVCAR-5 ovarian 93% | OVCAR-4 ovarian 108% | SK-OV-3 ovarian 104% | IGROV1 ovarian 75.5% | HS 578T breast 133% | NCI/ADR-RES ovarian 111% | T-47D breast 111% | BT-549 breast 115% | MDA-MB-435 melanoma 107% | SW-620 colon 109% | MCF7 breast 104% | HCT-116 colon 94.1% | KM12 colon 108%

O=C(COc1ccc(Cl)cc1)N1CCN(Cc2ccc3c(c2)OCO3)CC1
inactive: SR leukemia 97.8% | RPMI-8226 leukemia 88.7% | OVCAR-8 ovarian 91.8% | OVCAR-4 ovarian 94.5% | SK-OV-3 ovarian 93.5% | IGROV1 ovarian 106% | OVCAR-3 ovarian 99.2% | HS 578T breast 92.8% | NCI/ADR-RES ovarian 92.6% | T-47D breast 78.2% | BT-549 breast 98.3% | MDA-MB-435 melanoma 101% | SW-620 colon 97% | MCF7 breast 103% | HCT-116 colon 102% | HCC-2998 colon 99.9% | KM12 colon 102%

CC(CN(C)C)CN1c2ccccc2CCc2ccccc21 (stereo not drawn)
inactive: SR leukemia 91.4% | RPMI-8226 leukemia 90.4% | OVCAR-8 ovarian 106% | OVCAR-4 ovarian 78.7% | SK-OV-3 ovarian 95% | IGROV1 ovarian 62% | OVCAR-3 ovarian 111% | HS 578T breast 86.4% | NCI/ADR-RES ovarian 76.4% | T-47D breast 78.1% | BT-549 breast 90.7% | MDA-MB-435 melanoma 72.4% | SW-620 colon 93.3% | MCF7 breast 96.3% | HCT-116 colon 53.2% | HCC-2998 colon 54.6% | KM12 colon 106%

Oc1ccccc1/C=N/c1ccccn1
inactive: SR leukemia 104% | RPMI-8226 leukemia 78% | OVCAR-8 ovarian 95% | OVCAR-4 ovarian 106% | SK-OV-3 ovarian 99.6% | OVCAR-3 ovarian 111% | HS 578T breast 143% | T-47D breast 95.9% | SW-620 colon 107% | MCF7 breast 97.7% | HCT-116 colon 103% | KM12 colon 113%
active: NCI/ADR-RES ovarian -97.1% | HCC-2998 colon -94.1%

COc1ccccc1P(c1ccccc1OC)c1ccccc1OC
active: HCC-2998 colon -97.4%
inactive: SR leukemia 107% | RPMI-8226 leukemia 113% | OVCAR-8 ovarian 66% | OVCAR-4 ovarian 100% | SK-OV-3 ovarian 91.2% | OVCAR-3 ovarian 108% | HS 578T breast 133% | NCI/ADR-RES ovarian 172% | T-47D breast 87.6% | MDA-MB-435 melanoma 115% | SW-620 colon 103% | MCF7 breast 95.9% | HCT-116 colon 94.2% | KM12 colon 86.4%

COc1ccc(-c2[nH]c3ccccc3c2/C=C(\C#N)S(=O)(=O)c2ccccc2)cc1
active: SR leukemia 1.93% | OVCAR-4 ovarian -14.3% | OVCAR-3 ovarian -35.7% | NCI/ADR-RES ovarian 0.134% | MDA-MB-435 melanoma -5.59% | MCF7 breast 6.42% | HCC-2998 colon -29.2% | KM12 colon 7.51%
inactive: OVCAR-8 ovarian 44.4% | OVCAR-5 ovarian 32.2% | SK-OV-3 ovarian 29.2% | IGROV1 ovarian 32.7% | HS 578T breast 23.8% | T-47D breast 66.7% | BT-549 breast 80.5% | SW-620 colon 28.6% | HCT-116 colon 11%

CC(C)(C)C(=O)/C=c1/[nH]c(=O)/c(=C/c2ccccc2O)s1
inactive: RPMI-8226 leukemia 60% | OVCAR-8 ovarian 66.9% | OVCAR-5 ovarian 86.9% | OVCAR-4 ovarian 67.3% | SK-OV-3 ovarian 81.4% | IGROV1 ovarian 50.1% | OVCAR-3 ovarian 20.2% | HS 578T breast 71.7% | NCI/ADR-RES ovarian 47.1% | T-47D breast 41.3% | BT-549 breast 71.8% | SW-620 colon 34% | MCF7 breast 28.1% | HCT-116 colon 21.2% | HCC-2998 colon 77.6% | KM12 colon 29.9%
active: MDA-MB-435 melanoma -25.9%

CN[C@@H](CCCNC(N)=NC/C=C(/C)CCC=C(C)C)C(=O)N(C)[C@@H](CCCNC(N)=NCC=C(C)C)C(=O)N[C@H](C)[C@H](OS(=O)(=O)O)c1ccc(OS(=O)(=O)O)c(COS(=O)(=O)O)c1
inactive: RPMI-8226 leukemia 92.9% | OVCAR-8 ovarian 98.4% | OVCAR-5 ovarian 113% | OVCAR-4 ovarian 120% | SK-OV-3 ovarian 110% | IGROV1 ovarian 110% | OVCAR-3 ovarian 107% | HS 578T breast 97.3% | NCI/ADR-RES ovarian 105% | T-47D breast 98.1% | BT-549 breast 107% | MDA-MB-435 melanoma 113% | SW-620 colon 108% | MCF7 breast 97.7% | HCT-116 colon 101% | HCC-2998 colon 105% | KM12 colon 100%

COc1cc2c(cc1OC)-c1c(oc3c4c(ccc3c1=O)OC(C)(C)C=C4)CO2
inactive: RPMI-8226 leukemia 49.3% | OVCAR-8 ovarian 67.7% | OVCAR-5 ovarian 89.3% | OVCAR-4 ovarian 41.8% | SK-OV-3 ovarian 77.6% | IGROV1 ovarian 85% | OVCAR-3 ovarian 63.7% | HS 578T breast 99.8% | NCI/ADR-RES ovarian 65.8% | T-47D breast 39.2% | BT-549 breast 52.6% | MDA-MB-435 melanoma 61.2% | SW-620 colon 89.8% | MCF7 breast 48.8% | HCT-116 colon 40.3% | HCC-2998 colon 81.5% | KM12 colon 76.8%

NC(N)=N/N=C/c1ccc([N+](=O)[O-])cc1
inactive: SR leukemia 110% | OVCAR-8 ovarian 108% | OVCAR-5 ovarian 99.1% | OVCAR-4 ovarian 102% | SK-OV-3 ovarian 108% | IGROV1 ovarian 125% | OVCAR-3 ovarian 117% | HS 578T breast 86.5% | NCI/ADR-RES ovarian 78.5% | T-47D breast 98.7% | BT-549 breast 85.5% | MDA-MB-435 melanoma 112% | SW-620 colon 94.1% | MCF7 breast 93.1% | HCT-116 colon 90.6% | HCC-2998 colon 99.9% | KM12 colon 103%

CC(C(C(=O)N1CCCCC1)N1CCCCC1)N1CCCCC1 (stereo not drawn)
inactive: SR leukemia 71.3% | OVCAR-8 ovarian 105% | OVCAR-5 ovarian 117% | OVCAR-4 ovarian 116% | SK-OV-3 ovarian 103% | IGROV1 ovarian 160% | OVCAR-3 ovarian 119% | HS 578T breast 103% | NCI/ADR-RES ovarian 112% | T-47D breast 107% | BT-549 breast 111% | MDA-MB-435 melanoma 109% | SW-620 colon 108% | MCF7 breast 104% | HCT-116 colon 97% | HCC-2998 colon 107% | KM12 colon 113%

c1ccc([Se]CCCN2CCN(CCC[Se]c3ccccc3)CC2)cc1
inactive: SR leukemia 126% | OVCAR-8 ovarian 119% | OVCAR-5 ovarian 121% | OVCAR-4 ovarian 101% | SK-OV-3 ovarian 113% | IGROV1 ovarian 103% | OVCAR-3 ovarian 116% | HS 578T breast 110% | NCI/ADR-RES ovarian 101% | T-47D breast 111% | BT-549 breast 125% | MCF7 breast 110% | HCT-116 colon 74.5% | HCC-2998 colon 115% | KM12 colon 109%
active: MDA-MB-435 melanoma -44.2%

COC(OC)C1(c2ccccc2)NC(=O)NC1=O (stereo not drawn)
inactive: SR leukemia 74.8% | OVCAR-8 ovarian 103% | OVCAR-5 ovarian 122% | OVCAR-4 ovarian 113% | SK-OV-3 ovarian 102% | IGROV1 ovarian 142% | OVCAR-3 ovarian 126% | HS 578T breast 111% | NCI/ADR-RES ovarian 116% | T-47D breast 106% | BT-549 breast 114% | SW-620 colon 109% | MCF7 breast 104% | HCT-116 colon 99.4% | HCC-2998 colon 101% | KM12 colon 115%

CCCCNc1cc(C(=O)O)cc(S(N)(=O)=O)c1Oc1ccccc1
inactive: SR leukemia 104% | RPMI-8226 leukemia 112% | OVCAR-8 ovarian 107% | OVCAR-4 ovarian 105% | SK-OV-3 ovarian 108% | IGROV1 ovarian 109% | OVCAR-3 ovarian 115% | NCI/ADR-RES ovarian 99.1% | T-47D breast 103% | BT-549 breast 104% | MDA-MB-435 melanoma 99.3% | SW-620 colon 99.1% | MCF7 breast 111% | HCT-116 colon 110% | HCC-2998 colon 103% | KM12 colon 107%

CC1CCc2cc(F)cc3c(=O)c(C(=O)O)cn1c23 (stereo not drawn)
inactive: SR leukemia 95.4% | RPMI-8226 leukemia 105% | OVCAR-8 ovarian 97.5% | OVCAR-4 ovarian 111% | SK-OV-3 ovarian 108% | IGROV1 ovarian 109% | OVCAR-3 ovarian 114% | HS 578T breast 103% | NCI/ADR-RES ovarian 94.8% | MDA-MB-435 melanoma 94.8% | SW-620 colon 106% | MCF7 breast 112% | HCT-116 colon 105% | HCC-2998 colon 105% | KM12 colon 102%

CCc1ccc(C2=C/C(=C/c3ccc(Cl)cc3)C(=O)N2CCc2ccc(S(N)(=O)=O)cc2)cc1
active: T-47D breast 0.105% | MCF7 breast 6.29%
inactive: RPMI-8226 leukemia 18.9% | OVCAR-8 ovarian 21.5% | OVCAR-5 ovarian 47.2% | OVCAR-4 ovarian 32.1% | SK-OV-3 ovarian 46% | IGROV1 ovarian 27.7% | OVCAR-3 ovarian 23.6% | HS 578T breast 62.6% | NCI/ADR-RES ovarian 51.8% | BT-549 breast 38% | MDA-MB-435 melanoma 36.7% | SW-620 colon 25.2% | HCT-116 colon 13.6% | HCC-2998 colon 24.8% | KM12 colon 18.8%
